Holding throughout (assay): qHTS profiling for inhibitors of Plasmodium falciparum proliferation (AID 504749); further: nearly all actives have a fitted effect of over 60% in size
Holding throughout (settings): P. falciparum in erythrocytes, SYBR Green DNA, 72 h; series mostly up to 28.7 µM
A general note: Quantitative high-throughput screening tests each substance at several concentrations.

Experiment [1] has as its system CP192. The method, boiled down:
(§1)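 Parasite proliferation within erythrocytes, 72 h exposure. Endpoint: SYBR Green I fluorescence after overnight lysis at room temperature. Controls: 0.29 uM artemisinin, DMSO.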

Experiment [2] deals with CP194. The method, boiled down:
as §1

The subject of experiment [3] is CP201. The method, boiled down:
as §1

In experiment [4] the test system is CP203. The gist of the method: as §1
The test system of experiment [5] is CP211. The method, boiled down: as §1
The subject of experiment [6] is CP215. The gist of the method: as §1
In experiment [7] the test system is CP217. The method, boiled down: as §1
In experiment [8] the test system is CP237. The method, boiled down: as §1
Experiment [9] has as its system CP238. The gist of the method:
as §1

The test system of experiment [10] is CP247. The method, boiled down: as §1
Experiment [11] deals with CP250. The gist of the method:
as §1

Experiment [12] has as its system CP252. The gist of the method:
as §1

In experiment [13] the test system is CP256. The method, boiled down:
as §1

For experiment [14], the system named is CP262. The gist of the method:
as §1

The subject of experiment [15] is CP265. The gist of the method: as §1
Experiment [16] deals with CP266. The method, boiled down: as §1
Experiment [17] has as its system CP268. The gist of the method:
as §1

For experiment [18], the system named is CP286. The method, boiled down:
as §1

Experiment [19] has as its system CP269. The gist of the method: as §1
The test system of experiment [20] is CP260. The gist of the method: as §1

Each structure is given as a SMILES string. Records with an inconclusive call do not appear. Calls of active or inactive are those of the source. The call rests on the fitted dose curve; in most records, active means well fitted inhibition curve with a large enough effect; inconclusive means small, poorly fitted or top-dose-only effect; inactive means flat fitted curve, though single readings scatter.
Potency means the concentration at half of the fitted maximal effect.

For `Cc1ccc(C(=O)C(C)CN2CCCCC2)cc1` (stereo not given), the Potency result in experiment [1], in experiment [2], in experiment [3], in [4], in experiment [5] and in experiment [6] was “inactive” each time. Besides, the Potency result in experiment [7], in experiment [8], in experiment [9], in experiment [10], in [11] and in experiment [12] was “inactive” each time. In addition, the Potency entry in [13], in experiment [14], in [16], in experiment [17] and in [18] was “inactive” in each case. Besides, the Potency in experiment [15] was 10 µM (active).
As for `CCOC(=O)/C=C(C)/C=C/C=C(C)/C=C/c1c(C)cc(OC)c(C)c1C`, the Potency result in experiment [1], in [2], in [3], in experiment [4], in [5] and in experiment [6] was “inactive” throughout. Moreover, the Potency result in experiment [8], in experiment [14], in [16], in experiment [17] and in experiment [19] was “inactive” in each case.
For `COC1=CC(=O)C[C@@H](C)[C@]12Oc1c(Cl)c(OC)cc(OC)c1C2=O`, the Potency result in [1], in experiment [2], in experiment [3], in experiment [5], in [6] and in experiment [7] was “inactive” throughout. The Potency result in experiment [8], in [9], in experiment [10], in [11], in experiment [12] and in experiment [13] was “inactive” in each case. Further, the Potency result in experiment [20], in experiment [14], in [15], in experiment [16], in experiment [17] and in [19] was “inactive” each time. In experiment [18], the Potency entry was “inactive”.
On to `CC(=O)N/N=C/c1ccc([N+](=O)[O-])o1`, for which the Potency entry in experiment [1], in experiment [2], in experiment [3], in experiment [4], in [6] and in experiment [9] was “inactive” each time. Further, the Potency result in experiment [16], in experiment [17], in experiment [19] and in experiment [18] was “inactive” each time. Besides, the Potency in experiment [20] was 7.94 µM (active).
For the compound `O=C(O)c1cc2cc(Cc3cccnc3)ccc2o1`, the Potency entry in [1], in experiment [2], in [3], in [5], in experiment [6] and in experiment [7] was “inactive” each time. For the same compound, the Potency result in experiment [8], in experiment [9], in experiment [10], in experiment [11], in experiment [12] and in experiment [13] was “inactive” throughout. Also, the Potency entry in experiment [20], in [14], in experiment [15], in experiment [16], in experiment [17] and in experiment [19] was “inactive” each time. Also, the Potency result in [18] is “inactive”.
For `CCOc1ccc(NC(=O)CC(C)O)cc1` (stereo not given), the Potency result in [1], in experiment [2], in experiment [3], in experiment [5], in experiment [6] and in [7] was “inactive” throughout. In addition, the Potency result in experiment [8], in experiment [9], in [10], in experiment [11], in experiment [12] and in [13] was “inactive” each time. In addition, the Potency entry in experiment [20], in experiment [14], in experiment [15], in experiment [16], in experiment [17] and in experiment [19] was “inactive” in each case. Besides, the Potency result in [18] is “inactive”.
For the compound `O=C(OCCOCCO)c1ccccc1Nc1cccc(C(F)(F)F)c1`, the Potency result in [1], in experiment [2], in experiment [3], in [5], in experiment [6] and in [7] was “inactive” throughout. Besides, the Potency result in experiment [8], in [9], in experiment [10], in experiment [11], in experiment [12] and in [13] was “inactive” in each case. The Potency entry in [20], in experiment [14], in [15], in experiment [17], in experiment [19] and in experiment [18] was “inactive” in each case.
With `CC(=O)OCC(=O)[C@@]1(OC(C)=O)[C@@H](C)C[C@H]2[C@@H]3C[C@H](F)C4=CC(=O)C=C[C@]4(C)[C@@]3(F)[C@@H](O)C[C@@]21C`, the Potency result in experiment [1], in [2], in experiment [3], in [4], in experiment [5] and in [7] was “inactive” in each case. Moreover, the Potency result in experiment [9], in experiment [10], in experiment [11], in [12], in experiment [13] and in experiment [20] was “inactive” throughout. Also, the Potency result in [14], in experiment [16], in [17], in experiment [19] and in [18] was “inactive” throughout.
Consider `CC(=O)OCC(=O)NCCCOc1cccc(CN2CCCCC2)c1`, for which the Potency result in experiment [1], in experiment [2], in experiment [3], in experiment [4], in [6] and in experiment [7] was “inactive” in each case. For the same compound, the Potency result in experiment [8], in [9], in [10], in [11], in experiment [12] and in [13] was “inactive” in each case. Besides, the Potency result in [20], in experiment [14], in experiment [15], in experiment [16], in experiment [17] and in experiment [19] was “inactive” in each case. Moreover, the Potency result in experiment [18] is “inactive”.
As to `CC(=O)Oc1ccc(C(c2ccc(OC(C)=O)cc2)c2ccccn2)cc1`, the Potency result in [1], in experiment [2], in experiment [3], in experiment [5], in [6] and in [7] was “inactive” each time. For the same compound, the Potency entry in [8], in [9], in experiment [10], in [11], in [12] and in experiment [13] was “inactive” throughout. Moreover, the Potency entry in experiment [20], in [14], in experiment [15], in [16], in [17] and in experiment [19] was “inactive” each time. In addition, the Potency entry in [18] is “inactive”.
As to `O=C(O)CNC(=O)c1ccccc1`, the Potency entry in experiment [1], in experiment [2], in experiment [3], in [5], in experiment [6] and in experiment [7] was “inactive” each time. The Potency entry in experiment [8], in experiment [9], in [10], in experiment [11], in experiment [12] and in [13] was “inactive” each time. In addition, the Potency entry in experiment [20], in [14], in [15], in experiment [16], in [17] and in [19] was “inactive” each time. Further, the Potency result in experiment [18] was “inactive”.
Take `NCCCC[C@H](N[C@@H](CCc1ccccc1)C(=O)O)C(=O)N1CCC[C@H]1C(=O)O`: the Potency entry in experiment [1], in [2], in experiment [3], in [5], in [6] and in experiment [7] was “inactive” throughout. Besides, the Potency result in experiment [8], in [9], in [10], in experiment [11], in experiment [12] and in [13] was “inactive” in each case. For the same compound, the Potency result in experiment [20], in [14], in experiment [15], in experiment [16], in experiment [17] and in [19] was “inactive” throughout. The Potency result in [18] was “inactive”.
As for `Cc1cccn2c(=O)c(-c3nnn[nH]3)cnc12`, the Potency entry in [1], in [2], in experiment [3], in [5], in [6] and in [7] was “inactive” each time. The Potency entry in experiment [8], in experiment [9], in [10], in experiment [11], in [12] and in [13] was “inactive” in each case. For the same compound, the Potency result in [20], in experiment [14], in experiment [15], in [16], in [17] and in experiment [19] was “inactive” in each case. For the same compound, the Potency result in experiment [18] was “inactive”.
On to `O=C(Nc1ccc(Oc2ccc(Cl)cc2)c(Cl)c1)c1cc(I)cc(I)c1O`, for which the Potency result in experiment [1], in [2], in experiment [3], in experiment [4], in experiment [5] and in experiment [9] was “inactive” in each case. Besides, the Potency result in [13], in [14], in [16], in experiment [17], in [19] and in [18] was “inactive” throughout. The Potency in [7] is 0.158 µM (active).

The record behind these values is PubChem BioAssay (NCATS).
